Menin-MLL FL inh = displaces fluorescein MLL peptide from human menin. Fluorescence polarization, fluorescein-MLL peptide displacement from menin. 290,000 tested, under 10 active. FP activity change, % at 61.4 µM; active means well fitted curve in the direction sought with a large enough effect in the polarisation, not every such curve was filed as active; inconclusive means small, poorly fitted or top-dose-only effect, or effect the other way, or a change in a side signal; inactive means no such curve, though single readings can be large or run the other way; the % refers to the polarisation; further: % of control where 0% means no effect
Menin MLL FP TR = displaces Texas Red mutant MLL peptide from human menin; O00255; Menin + Texas Red MLL mutant peptide, fluorescence polarization; Potency, µM (top dose mostly 61.6 µM), without a hit: at the top dose FP activity change, negative = inhibition, actives largely listed as inhibitors; 0.23% of 270,000 active; active means well fitted inhibition curve with a large enough effect in the polarisation, with a control signal flat, not every such curve was filed as active; inconclusive means small, poorly fitted or top-dose-only effect, or effect the other way, or a change in a side signal; inactive means no such curve, though single readings can be large or run the other way; the % refers to the polarisation; further: potency means the concentration at half of the fitted maximal effect; % of control where 0% means no effect
Target sequence (O00255 whole entry, looked up): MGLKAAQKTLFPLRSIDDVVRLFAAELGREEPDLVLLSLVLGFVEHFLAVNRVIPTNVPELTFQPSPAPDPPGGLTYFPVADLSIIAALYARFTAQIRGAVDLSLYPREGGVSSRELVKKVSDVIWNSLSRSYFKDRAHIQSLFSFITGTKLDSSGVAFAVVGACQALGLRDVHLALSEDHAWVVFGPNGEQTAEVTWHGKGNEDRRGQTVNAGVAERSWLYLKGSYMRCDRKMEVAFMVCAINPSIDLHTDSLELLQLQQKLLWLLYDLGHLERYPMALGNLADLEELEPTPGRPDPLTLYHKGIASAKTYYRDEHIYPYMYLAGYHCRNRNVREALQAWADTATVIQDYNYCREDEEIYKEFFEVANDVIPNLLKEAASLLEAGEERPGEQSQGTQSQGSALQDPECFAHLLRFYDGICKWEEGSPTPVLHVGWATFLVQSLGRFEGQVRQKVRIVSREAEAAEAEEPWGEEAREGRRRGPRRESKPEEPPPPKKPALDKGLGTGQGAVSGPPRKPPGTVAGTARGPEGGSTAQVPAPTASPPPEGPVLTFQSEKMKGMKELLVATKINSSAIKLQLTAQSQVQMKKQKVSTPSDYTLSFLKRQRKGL
CXXC DNA block = MLL CXXC-DNA interaction inhibition | MLL-CXXC / FITC-HOXA9 DNA fluorescence polarization | Potency, µM (titrated, usually from 115 µM), for the others: top-dose activity change, negative = inhibition, hits mostly inhibitors | 0.037% of 290,000 active | AID 2662; active means well fitted inhibition curve with a large enough effect in the polarisation, with a control signal flat, not every such curve was filed as active; inconclusive means small, poorly fitted or top-dose-only effect, or effect the other way, or a change in a side signal; inactive means no such curve, though single readings can be large or run the other way; the % refers to the polarisation; further: potency means the concentration at half of the fitted maximal effect
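Steps: dispense CXXC domain solution (7 uM) → pin compounds or unlabeled HOX-A9 DNA control → 5 min ambient → add FLSN-HOX-A9 solution (50 nM) → spin → 30 min ambient → fluorescence polarization. Tris pH 7.5/NaCl/DTT/BSA buffer.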
TR SRC2 fluor cs = alters Texas Red total fluorescence, flagging assay interference; TRb/SRC2 Texas Red total fluorescence interference; Potency, µM (top dose mostly 106 µM), for the others: top-dose fluorescence change, negative = quenching; 0.29% of 280,000 active; AID 1479; active means well fitted curve in either direction with a large enough effect; inconclusive means small, poorly fitted or top-dose-only effect; further: potency means the concentration at half of the fitted maximal effect; on the % scale 0 is the no-effect control and ±100 the full control effect
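Flags fluorescent or light-absorbing compounds by total fluorescence, S + 2P, at 555 nm excitation and 632 nm emission. Mixture: 20 nM Texas Red SRC2 peptide, 0.6 uM human TRb LBD, 1 uM T3, 5% DMSO; compound exposure 5 h at ambient temperature.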
TRb-SRC2 inh = TRbeta-SRC2 interaction inhibition; P10828; TRbeta-SRC2 peptide binding, fluorescence polarization; receptor liganded with 1 µM T3; Potency, µM (highest dose often 106 µM), for the others: at the top dose activity change, negative = inhibition, hits mostly inhibitors; 0.065% of 280,000 active; active means well fitted inhibition curve with a large enough effect; inconclusive means small, poorly fitted or top-dose-only effect, or effect the other way;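 further: potency means the concentration at half of the fitted maximal effect; plate controls were bound peptide for no effect and peptide without receptor for full effect; nearly all actives have a fitted effect of over 50% in size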
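Human TRb LBD (0.6 uM) plus Texas Red-labeled SRC2 peptide (20 nM), 1uM T3, 5% DMSO, 5 hr at ambient temperature. Decreased polarization (555/632 nm) flags inhibition; data normalized to free and bound peptide controls.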
The depositor's hits bear a star; ? = inconclusive; . = not tested or not shown; ! = not active in a repeat; [ ] = dose if it differs, or a comment. Most compounds without a hit are left out; they make up all but 0.36% or so of the library.

SMILES | Menin-MLL FL inh | Menin MLL FP TR | CXXC DNA block | TR SRC2 fluor cs | TRb-SRC2 inh
CCCCCCCCCCCCCCC | . | . | . | -1.3%[201 µM] | 4.8%[201 µM]
CCOc1ccc(/C=C/C2=Cc3c(sc(NC(=O)CSc4n[nH]c(N)n4)c3C#N)C(C)(C)C2)cc1 | ? | 7.94µM* | -22.9% | 6.9% | 0.2%
COc1ccc(-c2nc3scc(CCNS(=O)(=O)c4ccc5c(c4)OCCO5)n3n2)cc1OC | . | . | . | -1.3% | -3.0%
CCCCCC1CCC(=O)O1 (configuration not stated) | . | . | . | -4.0%[201 µM] | 7.0%[201 µM]
Cc1ccc(-c2nc(C(=O)NCc3ccc(Cl)cc3)c3n2CCCCC3)cc1 | . | . | . | -2.9% | 5.0%
CC1(C)CC(=O)c2cc(-c3nc(-c4ccc(F)cc4)cs3)c(=O)[nH]c2C1 | . | . | . | 10.6% | -2.6%
O=C(NCCc1ccccc1)c1nc(-c2ccc(Cl)cc2)n2c1CCCCC2 | . | . | . | ? | 0.2%
CCNc1nc(N)nc(Cl)n1 | . | . | . | -5.2%[201 µM] | -4.3%[201 µM]
C/C(=N\NC(=O)c1cc2ccccc2cc1O)c1cc2ccccc2o1 | 5.7 | . | -1.0% | 39.8µM*[quencher] | ?
C=C(C)C(=O)OCCCCCCCCCCCCCCCC | . | . | . | -2.3%[201 µM] | -3.2%[201 µM]
CCOC(=O)c1c(-c2ccc(C)cc2)csc1NC(=O)c1cc(=O)c2ccc(C)cc2o1 | . | . | . | 35.5µM*[quencher] | -9.7%
CCCN(C(=O)Cn1cnc2onc(-c3ccc(F)cc3)c2c1=O)c1cccc(Cl)c1 | . | . | . | 178µM*[quencher] | -16.4%
Cn1c(-n2cccc2)c(-c2c(-c3ccc(F)cc3)[nH]c3c2c(=O)n(C)c(=O)n3C)c(=O)n(C)c1=O | . | . | . | -17.3% | -2.4%
CS(=O)(=O)CCC(C(=O)Nc1cccc(C(F)(F)F)c1)N1Cc2ccccc2C1=O (configuration not stated) | . | . | . | 25.1µM*[quencher] | -11.7%
CCOC(=O)c1c(-c2ccc(C)cc2)csc1NC(=O)c1cc2ccccc2oc1=O | 11.2 | ? | 8.0% | -2.8% | -9.1%
O=C(Oc1ccc(OC(=O)c2ccco2)c(S(=O)(=O)c2ccc(Br)cc2)c1)c1ccco1 | -0.9 | 10µM* | 117.9% | 2.6% | -14.9%
C=CCCCCCCCCC=O | . | . | . | -0.7%[201 µM] | -4.6%[201 µM]
O=C(NC1CC(=O)N(c2cccc(F)c2)C1)c1cccs1 (configuration not stated) | . | . | . | 1.3% | 8.8%
CCCCN(CCCC)CCCNC(=O)c1cc(-c2ccc(Cl)s2)nc2ccccc12 | . | . | . | 0.794µM*[quencher] | -10.4%
CCCOC(=O)c1cccc(NC(=O)CSc2nnc3cc(C)c4ccccc4n23)c1 | . | . | . | 2.82µM*[quencher] | -20.3%
CC(C)(C)c1ccc(O)c(C(C)(C)C)c1 | . | . | . | -2.4%[201 µM] | -1.4%[201 µM]
Cl[Si](Cl)(c1ccccc1)c1ccccc1 | . | . | . | -0.6%[201 µM] | 0.1%[201 µM]
Fc1cc(F)c2nc(Nc3nc4cc5c(cc4s3)OCO5)sc2c1 | 3.6 | ? | -6.2% | 35.5µM*[quencher] | 23.9%
CCC(=O)N1CCc2cc(Br)cc(S(=O)(=O)N3CCC(C(=O)Nc4cccc(C)c4)CC3)c21 | . | . | . | ? | 1.9%
Cc1ccc(-c2c(C)n3c4c(=O)n(C)c(=O)n(C)c4nc3n2-c2cccc(O)c2)cc1 | . | . | . | 11.2µM*[quencher] | -6.2%
SMILES | Menin-MLL FL inh | Menin MLL FP TR | CXXC DNA block | TR SRC2 fluor cs | TRb-SRC2 inh
O=C1C2C3C=CC(C3)C2C(=O)N1CNc1ccc(O)cc1 (configuration not stated) | -1.4 | ? | -16.0% | -0.6% | 25.1µM*
Cc1cc(C)cc(-n2nnnc2SCC(=O)Nc2nc(-c3ccc(F)cc3)cs2)c1 | -0.6 | 35.5µM* | 23.0% | -0.7% | -19.8%
Cc1ccc2occ(CC(=O)N(Cc3ccc(Cl)cc3)Cc3ccco3)c2c1 | . | . | . | 0.355µM*[quencher] | ?
COc1ccccc1N1CCN(C(=O)CCc2nnc3n(C)c(=O)c4sccc4n23)CC1 | . | . | . | 22.4µM*[quencher] | ?
CC(C)n1nnc2cc(C(=O)O)ccc21 | 5.3 | -8.0% | . | -0.6% | -0.2%
COc1ccc2cc(S(=O)(=O)c3ccccc3F)c(=O)oc2c1 | . | . | . | 2.5% | 1.6%
CO[Si](CCCNCCN)(OC)OC | . | . | . | 0.2%[201 µM] | -1.9%[201 µM]

Bioassay records (PubChem BioAssay)
